# Results published in ChEMBL document CHEMBL3988442, “University of Dundee, Small-Polar-MMV Screening Library” (2021).
# The whole screen tested about 66,000 compounds, of which about 960 (1.5%) showed an effect of 50% or more. The entries come from a sample that favours strong results as a whole.
# Tested on: Trypanosoma brucei
# Experiment: Trypanosoma brucei 72 hour study
# Format: functional, organism-based
# Parameters: scale not given: in the data most compounds retested in dose-response had high values
structure (smiles),measurement,setting,value
COCCN1CCc2cc(C(=O)O)c(NCC3CC3)nc2CC1.O=C(O)C(F)(F)F.O=C(O)C(F)(F)F,Percent Effect,"30.3 µM, […]",-92.37%
CCCn1nccc1C(=O)Nc1ncc(C)s1,Percent Effect,"30.3 µM, […]",83.34%
CCCn1nccc1C(=O)Nc1nc(C)c(C)s1,Percent Effect,"30.3 µM, […]",41.43%
CCn1nccc1C(=O)Nc1nc(C)c(C(C)=O)s1,Percent Effect,"30.3 µM, […]",-2.793%
COCC1CC2(CCN(Cc3ccco3)CC2)CN1C(C)C.O=C(O)C(F)(F)F.O=C(O)C(F)(F)F (stereo not given),Percent Effect,"30 µM, 30.03 µM",42.98%
COc1cc(N2CCCC(c3nccn3Cc3cscn3)C2)nc(N)n1 (stereo not given),Percent Effect,"30 µM, 30.03 µM",59%
COc1cc(N2CCCC(c3nccn3CCN(C)C)C2)nc(N)n1 (stereo not given),Percent Effect,"30 µM, 30.03 µM",42.15%
COCCn1ccnc1C1CCCN(c2cc(OC)nc(N)n2)C1 (stereo not given),Percent Effect,"30 µM, 30.03 µM",-68.81%
Cc1cccn2cc(CNCc3cccc4c3OCCCO4)nc12,Percent Effect,"30.3 µM, […]",17.5%
CCC[C@]12CN3C[C@](CCC)(CN(C1)C3c1[nH]c(=O)[nH]c(=O)c1C)C2=O (stereo not given in full),Percent Effect,"30 µM, 30.03 µM",-52.93%
CCc1noc(C2CCCCN2C(=O)c2cc(C)n(C)n2)n1 (stereo not given),Percent Effect,"30.3 µM, […]",-3.284%
Cc1csc(C2CCCCN2C(=O)c2cc(C(C)C)[nH]n2)n1 (stereo not given),Percent Effect,10 µM,-49.47%
CC(C)c1n[nH]c(C(=O)Nc2ccnn2C(C)C)c1Br,Percent Effect,"30 µM, 30.03 µM",-7.131%
CC(C)c1n[nH]c(C(=O)Nc2ccccn2)c1Br,Percent Effect,"30.3 µM, […]",50.04%
same,Percent Effect,"10 mM, 10 mM as filed; unlikely as a test dose",-45.45%
Cc1ccnc(NC(=O)c2[nH]nc(C(C)C)c2Br)c1,Percent Effect,"30.3 µM, […]",57.19%
same,Percent Effect,"10 mM, 10 mM as filed; unlikely as a test dose",-20%
CC(C)c1n[nH]c(C(=O)Nc2cc[nH]n2)c1Br,Percent Effect,"30 µM, 30.03 µM",-42.25%
Cc1cccc(NC(=O)c2[nH]nc(C(C)C)c2Br)n1,Percent Effect,"30.3 µM, […]",56.85%
same,Percent Effect,"10 mM, 10 mM as filed; unlikely as a test dose",8.768%
COc1ccccc1NC(=O)c1[nH]nc(C(C)C)c1Br,Percent Effect,"30 µM, 30.03 µM",-9.686%
COc1ncccc1NC(=O)c1[nH]nc(C(C)C)c1Br,Percent Effect,"30 µM, 30.03 µM",7.14%
CC(C)c1n[nH]c(C(=O)NC(C)c2ccncc2)c1Br (stereo not given),Percent Effect,"30.3 µM, […]",20.51%
same,Percent Effect,"10 mM, 10 mM as filed; unlikely as a test dose",-71.89%
CC(C)c1n[nH]c(C(=O)Nc2ccncc2)c1Br,Percent Effect,"30 µM, 30.03 µM",-10.71%
CCOC[C@]12COC[C@H]1CN(Cc1ccc(F)c(F)c1)C2.O=C(O)C(F)(F)F,Percent Effect,"30.3 µM, […]",6.986%
CS(=O)(=O)N[C@H]1CN(C(=O)c2cscn2)[C@@H]2CCCO[C@H]12,Percent Effect,"30 µM, 30.03 µM",28.48%
CNC(=O)[C@H]1C[C@@H]2CN(C(=O)c3ccccn3)C[C@@H]2N1S(C)(=O)=O.O=C(O)C(F)(F)F,Percent Effect,"30.3 µM, […]",-16.02%
CN1CCCC(CCC(=O)NCCc2nnc(N)s2)C1 (stereo not given),Percent Effect,"30 µM, 30.03 µM",1.066%
Cc1ccc(C(=O)N2CCC3(CC2)CCN(CCN(C)C)C3=O)cn1.O=C(O)C(F)(F)F.O=C(O)C(F)(F)F,Percent Effect,"30.3 µM, […]",-7.554%
